# Most compounds without a hit are left out; they make up all but 4.7% or so of the library.
# tim10-1 inh: growth inhibitors of tim10-1 mutant yeast, primary screen, luminescence, uHTS | 330,000 compounds, 2.2% hits | inhibition, % at 20 µM | S. cerevisiae tim10-1 ts strain growth, BacTiter-Glo, 24 h;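 active = inhibition of at least 40%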;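 also: mutant grown at 25 °C; 0% = DMSO wells with yeast and 100% = wells holding no yeast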
# TIM10 inh: growth inhibitors of isogenic TIM10 control yeast, primary screen, counter-screen for tim10-1 yeast inhibitor project, luminescence, uHTS; 330,000 compounds, 1.4% hits; S. cerevisiae TIM10 strain growth, BacTiter-Glo luminescence, 24 h; inhibition, % at 10 µM;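 active = inhibition of 40% or more at the single tested concentration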;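 also: wild-type TIM10 isogenic control strain grown at permissive 25 °C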
# SKKanGAS inh: S. pyogenes SKKanGAS growth inhibitors in kanamycin, primary screen, streptokinase expression inhibitor project, SKKanGAS strain, BacTiter-Glo luminescence; 6 h; inhibition, % at 7.5 µM; 300,000 compounds, 1.3% hits;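 active = mean replicate score, as percent of positive control median, at least 50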;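 also: strain carries kanamycin resistance gene driven by streptokinase promoter and grows in 40 µg/ml kanamycin; loss of luminescence reflects streptokinase promoter inhibition or plain growth inhibition; 0% = median of DMSO wells and 100% = positive control at its reference dose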
# tim23-1 inh: growth inhibitors of tim23-1 mutant yeast, primary screen, luminescence, uHTS. S. cerevisiae tim23-1 growth, BacTiter-Glo luminescence, 24 h. 330,000 compounds, 1.3% hits. inhibition, % at 20 µM;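 active = growth inhibition of the mutant yeast at or above 50%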;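 also: temperature-sensitive mutant grown at 25 °C; plate controls were DMSO-treated mutant yeast for no effect and medium wells lacking yeast for full effect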
# PfHsp90 yeast 2: growth inhibition of PfHsp90-expressing yeast, primary screen, antimalarial PfHsp90 inhibitor project, S. cerevisiae, BacTiter-Glo luminescence, single point, set 2 | inhibition, % at 9.4 µM | AID 504621, 2011 | 310,000 compounds, 0.32% hits | BacTiter-Glo ATP, 48 h; yeast lacking PDR1 and PDR3 efflux regulators;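 active = every replicate shows inhibition above about 80%, whatever the replicate mean, limit read from the data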;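 also: 0% = DMSO neutral controls and 100% = 20 µM radicicol positive controls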
# ATG4B inhibitor: ATG4B protease inhibitors, primary screen, biochemical, fluorescence, uHTS | Cysteine protease ATG4B (Homo sapiens), Q9Y4P1 | ATG4B cleavage of LC3-PLA2, NBD-HPC fluorescence, 1 h | inhibition, % at 8.33 µM | 340,000 compounds, 0.51% hits | AID 504462, 2011; in the data active = inhibition above about 40%
# Target sequence (Q9Y4P1 whole entry, looked up): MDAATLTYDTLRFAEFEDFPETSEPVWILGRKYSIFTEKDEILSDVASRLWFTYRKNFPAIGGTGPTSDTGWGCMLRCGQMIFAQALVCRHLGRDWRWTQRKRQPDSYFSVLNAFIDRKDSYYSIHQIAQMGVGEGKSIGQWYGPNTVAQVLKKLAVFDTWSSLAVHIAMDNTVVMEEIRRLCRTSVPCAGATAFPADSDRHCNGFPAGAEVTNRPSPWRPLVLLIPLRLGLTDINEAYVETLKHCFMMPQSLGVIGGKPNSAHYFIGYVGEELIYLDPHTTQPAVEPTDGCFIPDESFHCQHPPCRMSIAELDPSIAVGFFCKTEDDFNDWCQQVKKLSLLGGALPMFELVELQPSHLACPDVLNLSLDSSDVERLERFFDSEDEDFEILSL
# tim23-1 confirm: tim23-1 mutant yeast growth inhibitors, confirmation, luminescence, single concentration. inhibition, % at 20 µM. 4,400 compounds, 83% hits. S. cerevisiae tim23-1 growth, BacTiter-Glo luminescence, 24 h. shares compounds with tim23-1 inh;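 active = inhibition above about 39% in either of two replicate wells at 20 µM, limit read from the data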;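 also: temperature-sensitive tim23-1 mutant grown at 25 °C; 0% = DMSO wells with yeast and 100% = medium wells without yeast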
# * marks the source's active call; other numbers are inactive results; · = no result given.
SMILES,tim10-1 inh,TIM10 inh,SKKanGAS inh,tim23-1 inh,PfHsp90 yeast 2,ATG4B inhibitor,tim23-1 confirm
O=C(COC(=O)c1nc(Cl)c(Cl)c(Cl)c1Cl)NCc1ccccc1,36,31,·,59*,·,-1,58*
O=C(c1cc(-c2ccccc2Cl)nc2ccccc12)N1CCN(c2ccccn2)CC1,18,24,·,54*,·,-6,44*
Nc1c(N(Cc2ccco2)C(=O)c2ccc(Cl)cc2)c(=O)[nH]c(=O)n1Cc1ccccc1,0,16,·,60*,·,-6,66*
CC(C)c1ccc(NC(=S)NCCc2c[nH]c3ccccc23)cc1,37,15,2,52*,-13,-9,37
CC(=O)c1ccc(N2Cc3ccccc3C2=NC(=O)c2cccs2)cc1,25,18,2,35,5,-12,·
CCN(Cc1ccccc1)C(=O)c1ccc(C)c(S(=O)(=O)N2CCCCC2)c1,23,15,·,50*,-7,-9,38
CCOc1ccc(N2C(=O)C3CC(C)=C(C)CC3C2=O)c([N+](=O)[O-])c1 (stereo unspecified),38,-1,9,34,-30,19,·
O=C(N/N=C\c1ccc(-c2ccccc2[N+](=O)[O-])o1)C1COc2cc3ccccc3cc2O1 (stereo unspecified),17,36,16,58*,6,3,53*
Cc1ccc(S(=O)(=O)N(CCO)Cc2ccccc2)cc1,8,1,-5,14,0,-8,·
CCC(=O)N1CCc2cc(Br)cc(S(=O)(=O)N3CCCCCC3)c21,35,31,-6,29,15,-7,·
COc1cc(C(=O)O)cc(Br)c1OC1CCCC1,7,2,3,24,2,-9,·
COc1ccc(/C=C(\C#N)C(=O)NC(C)c2ccccc2)cc1O (stereo unspecified),29,19,3,56*,-2,-3,44*
O=C(Oc1ccc(=O)n(-c2ccccc2)n1)c1ccc(Cl)cc1,23,24,-1,60*,-29,-6,43*
O=C(OCc1ccc(F)cc1)c1cc(=O)c2ccccc2o1,6,12,-1,94*,-38,2,26
CC(=O)Oc1c(S(=O)(=O)c2ccc(C)cc2)c(C)nn1C(C)(C)C,34,23,-8,52*,-32,4,39
COC(=O)c1ccc(NC(=O)CNC(=O)C2CCCCC2)c(C)c1,5,13,-5,8,-21,-17,·
Cn1cccc1-c1nc2ccc(NC(=O)c3cccs3)cc2[nH]1,1,24,0,56*,-6,-12,48*
C=CCN1C(=O)c2ccc(C(=O)N(C)Cc3ccc(C)o3)cc2C1=O,0,-2,-3,-3,14,7,·
Cc1ccccc1NC(=S)NCc1ccc2c(c1)OCO2,19,14,2,41,·,11,·
CCOP1(=O)C=C(Sc2ccc([N+](=O)[O-])cc2[N+](=O)[O-])C(C)(C)O1 (stereo unspecified),·,·,·,·,7,5,·
Cc1ccc2nc(NC(=O)COC(=O)c3ccncc3)sc2c1,13,28,4,41,-44,-9,·
O=C(NC(=S)Nc1ccc(Br)cc1)C1CCC1,27,10,-3,57*,3,6,34
CC1Cc2ccccc2N1C(=O)COC(=O)c1ccc([N+](=O)[O-])o1 (stereo unspecified),34,34,·,57*,-10,-16,48*
O=C1C=CC(=O)N1c1ccccc1N1C(=O)C=CC1=O,·,·,·,·,·,0,·
FC(F)(F)c1cccc(NC(=S)NC2CCCC2)c1,37,33,8,46,-19,8,·
SMILES,tim10-1 inh,TIM10 inh,SKKanGAS inh,tim23-1 inh,PfHsp90 yeast 2,ATG4B inhibitor,tim23-1 confirm
COC(=O)c1ccccc1NC(=O)C1CCCC1,27,5,-9,8,14,-3,·
COCCCNC(=O)c1cn(C)c(=O)c2c1c1ccccc1n2C,17,3,-9,12,-1,2,·
Cc1nn(CC(=O)N2CCC(C)CC2)c(=O)c2nn(-c3ccccc3)c(C)c12,2,9,-2,9,2,3,·
COc1ccc(OCC(=O)Nc2ccc3c(c2)CCC3)cc1,6,10,·,66*,-6,3,58*
COc1ccc(-c2cc(C)no2)cc1S(=O)(=O)N1CCOc2ccc(Cl)cc21,14,12,9,12,-8,2,·
O=Cc1ccccc1OCCOc1ccccc1C=O,15,39,5,85*,-19,71*,78*
NC(=O)c1sc2nc(-c3cccs3)ccc2c1N,16,-1,4,12,-2,-4,·
CC(=O)Nc1ccc(NC(=O)Nc2cccc(Cl)c2)cc1,6,8,-7,0,11,-6,·
CN1CCN(c2c(F)cc3c(=O)c(C(=O)O)cn4c3c2SCC4)CC1,1,-3,14,5,-4,-2,·
CC1=N/C(=C/c2ccco2)C(=O)O1,·,·,-6,·,-56,-8,·
COc1cc2cncc(Cc3ccc(Cl)cc3)c2cc1OC,15,-3,·,57*,-5,-16,49*
Cc1ccc2c(c1)/C(=C/c1ccccc1C)C(=O)N2,37,30,-1,53*,-32,-3,42*
Cc1ccc(-n2[nH]c3c4c(ccc3c2=O)C(=O)c2ccccc2C4=O)cc1,1,-3,0,-9,8,-1,·
Cc1nnc(SCC(=O)N2CCCCC2)n1CC1CCCO1 (stereo unspecified),3,-9,9,69*,16,4,14
